# Assay outcomes from PubChem BioAssay.
# PAFAH1B3 inh = PAFAH1B3 (human) inhibition. recombinant PAFAH1B3, FP-rhodamine probe, fluorescence polarization. 0.28% of 340,000 active. inhibition, % at 3.39 µM;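 active means inhibition above the screen-wide average of all tested compounds plus 3 SD, cut at about 25% in these data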;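 further: 0% = enzyme with DMSO only and 100% = wells lacking PAFAH1B3 protein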
# PAFAH2 inh = PAFAH2 (human) inhibition; Q99487; recombinant PAFAH2, FP-rhodamine activity probe, fluorescence polarization; inhibition, % at 3.39 µM; 0.99% of 340,000 active;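 active means inhibition above the mean over all tested compounds plus 3 SD, cut at about 30% in these data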;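 further: inhibitors block probe labeling of enzyme so polarization drops; 0% = enzyme with DMSO and 100% = wells lacking PAFAH2 protein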
# PAFAH1B2 FP inh = PAFAH1B2 (human) inhibition | P68402 | recombinant PAFAH1B2, FP-rhodamine activity probe, fluorescence polarization | inhibition, % at 3.39 µM | 1.2% of 340,000 active | AID 492953;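 active means inhibition above the mean of all tested compounds plus 3 SD, cut at about 24% in these data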;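 further: 0% = enzyme with DMSO and 100% = wells lacking PAFAH1B2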
# Target sequence (P68402 whole entry, looked up): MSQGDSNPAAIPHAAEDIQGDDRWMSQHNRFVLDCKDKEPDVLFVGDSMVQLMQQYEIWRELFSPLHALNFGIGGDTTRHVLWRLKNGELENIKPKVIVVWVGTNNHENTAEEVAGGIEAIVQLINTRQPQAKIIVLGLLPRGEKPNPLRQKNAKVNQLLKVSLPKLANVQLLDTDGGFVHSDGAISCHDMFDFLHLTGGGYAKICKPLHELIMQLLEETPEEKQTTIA
# Fam108B inh = Fam108B inhibition, counter-screen for RBBP9 inhibitors. 0.33% of 300,000 active. recombinant Fam108B, FP-Rh probe fluorescence polarization. inhibition, % at 9.51 µM;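 active means inhibition above the screen mean inhibition plus 3 SD, computed separately per campaign, cut at about 18% in these data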;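 further: inhibitors lower polarization as less probe binds the enzyme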
# pPAFAH inh = inhibitors of human plasma PAF acetylhydrolase (pPAFAH); recombinant pPAFAH, FP-rhodamine probe fluorescence polarization; AID 463082; 1.5% of 330,000 active; inhibition, % at 3.39 µM;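 active means inhibition above the mean inhibition across the screen plus 3 SD, cut at about 25% in these data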;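 further: inhibitors block binding of the rhodamine activity-based probe so polarization drops; 0% = enzyme with DMSO and 100% = wells lacking pPAFAH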
# PME-1 primary = PME-1 (human) inhibition | Q9Y570 | inhibition, % at 5.9 µM | recombinant PME-1, FP-Rh probe fluorescence polarization | 0.53% of 320,000 active;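 active means inhibition above the campaign mean of all compounds plus 3 SD, cut at about 26% in these data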;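 further: competitive labeling of PME-1 active site by serine hydrolase directed probe; 0% = PME-1 with DMSO and 100% = wells lacking PME-1 enzyme; inhibitors block probe labeling so polarization falls and inhibition rises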
# Target sequence (Q9Y570 whole entry, looked up): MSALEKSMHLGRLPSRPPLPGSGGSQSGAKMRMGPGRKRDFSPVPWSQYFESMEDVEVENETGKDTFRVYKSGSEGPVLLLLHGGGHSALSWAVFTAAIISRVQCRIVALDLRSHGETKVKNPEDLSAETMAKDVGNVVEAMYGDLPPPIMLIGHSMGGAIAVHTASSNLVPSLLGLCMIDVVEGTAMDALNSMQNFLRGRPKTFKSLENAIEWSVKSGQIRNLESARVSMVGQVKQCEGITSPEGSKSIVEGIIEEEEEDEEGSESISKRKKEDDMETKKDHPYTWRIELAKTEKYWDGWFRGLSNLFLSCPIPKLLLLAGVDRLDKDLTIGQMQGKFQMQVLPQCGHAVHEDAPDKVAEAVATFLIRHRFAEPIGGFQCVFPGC
# pPAFAH confirm = confirmation of human plasma PAF acetylhydrolase (pPAFAH) inhibitors | shares compounds with pPAFAH inh | recombinant pPAFAH, FP-Rh probe fluorescence polarization | inhibition, % at 3.39 µM | 72% of 2,300 active | AID 463230;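 active means mean inhibition of the triplicate above the hit cutoff set for the earlier primary screen, cut at about 25% in these data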;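 further: 0% = enzyme with DMSO and 100% = wells lacking pPAFAH enzyme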
# * hit, by the source's call; x = no result shown; ! = not confirmed by another sample. An excerpt weighted towards active compounds, which were near 2.9% of everything screened.
SMILES,PAFAH1B3 inh,PAFAH2 inh,PAFAH1B2 FP inh,Fam108B inh,pPAFAH inh,PME-1 primary,pPAFAH confirm
Cc1cccc(C(=O)NC2CC3CCC(C2)N3C)c1 (stereo not given),7.2,0.1,4.8,x,x,x,x
O=C(Nc1nc(-c2ccco2)c(-c2ccco2)s1)C1CC(=O)N(c2ccc3c(c2)OCCO3)C1 (stereo not given),-2.0,21.2,4.2,-0.6,46.9*,3.6,41.2*
Cc1cc(NC(=O)Cc2cccs2)no1,9.6,34.6*,2.0,11.8,54.1*,13.7,12.0
Cc1nc(N)sc1N=Nc1ccccc1C(F)(F)F,11.9,-1.9,3.4,8.6,41.8*,3.1,30.2*
CC(=O)Nc1ccc(N/C(=N\S(=O)(=O)c2ccccc2)c2ccccc2)cc1,10.2,19.8,4.8,-0.5,-3.4,-1.0,x
CCN(CC)c1ccc(N2C(=O)CSC2=S)cc1,-14.6,-15.3,-5.1,-16.7,47.7*,-17.3,2.6
CC(C)C(=O)O/N=C1\CCS(=O)(=O)c2sccc21,1.3,21.4,-2.5,1.6,3.5,2.0,x
O/C=c1\ccc2cccc3nc(C(F)(F)F)nc1c23,22.4,12.1,8.6,3.9,40.3*,0.1,21.8
O=C(O)CN1CCN(Cc2ccccc2F)C1=O,5.0,2.9,1.2,1.5,58.1*,5.9,1.6
O=C(COC(=O)c1ccncc1)NCCCc1ccccc1,-0.4,3.4,-1.4,-0.9,11.6,3.5,x
COc1ccc(CNC(=O)c2ccncc2)cc1,0.2,-3.7,4.3,-5.3,0.8,0.9,x
C(=Nc1cccc2c(N=Cc3ccco3)cccc12)c1ccco1,11.4,6.3,6.8,10.0,44.6*,6.1,3.2
O=C(Oc1cccc2c(O)cccc12)c1ccccc1,9.8,2.2,4.4,8.2,8.2,8.7,x
CC1(C)CC(=O)c2cnc(N)nc2C1,-0.5,-0.3,-0.5,-2.0,-0.6,-11.1,x
O=c1oc2c(CN3CCCCC3)c(O)ccc2c2c1CCCC2,-5.2,0.2,-0.7,10.3,37.6*,2.9,4.7
Brc1ccc2c(c1)OCCOCCOc1cc(Br)ccc1OCCOCCOCCO2,4.8,2.2,5.5,-3.0,68.2*,-1.2,59.5*
O=C(NCCNCCO)C1(C(F)(F)F)C/C(=C\Cc2ccccc2)CCCO1 (stereo not given),4.2,3.7,1.7,-1.1,4.5,3.6,x
O=C(/C=C/c1ccco1)NC(=S)Nc1ccc(N2CCCC2)cc1,0.8,0.8,2.0,1.4,47.0*,15.8,13.7
O=C(O)c1cc(-c2ccco2)nc2ccc(Br)cc12,21.9,45.0*!,14.4,4.9,63.2*!,-19.6,6.9
CCOc1ccccc1C(=O)NCC(=O)OCc1csc(CC(=O)Nc2ccc(C)cc2)n1,2.1,29.0,0.1,x,36.7*,-13.8,18.4
Nc1ccc2nc(-c3cccnc3)[nH]c2c1,6.3,-3.9,-0.4,2.1,39.5*,3.5,-0.1
O=C(CSc1nc2ccccc2c(=O)n1Cc1ccc(Cl)cc1)NCc1cccs1,2.1,-5.6,-2.4,-2.9,1.6,1.8,x
Cc1ccc(C(=O)Nc2ccc3c(c2)OCO3)o1,4.9,-1.2,-0.7,-1.6,3.4,-4.7,x
Cc1cc2nc3c(=O)n(CCc4ccccc4)c(=O)[nH]c3nc2cc1N,12.2,26.1,8.8,8.9,55.9*,54.1*,20.1
C/C(=C\C(=O)c1ccc(Br)cc1)NCc1ccccc1,8.0,9.3,2.7,0.0,2.6,-0.1,x
SMILES,PAFAH1B3 inh,PAFAH2 inh,PAFAH1B2 FP inh,Fam108B inh,pPAFAH inh,PME-1 primary,pPAFAH confirm
O=C(/C=C/c1ccco1)NC(=S)Nc1ccc(C(=O)O)cc1,13.0,-0.4,1.8,6.4,38.9*,-32.5,6.9
COc1ccc(F)cc1-c1nc(N)nc(N)n1,12.6,4.5,5.9,x,0.1,2.9,x
COc1cc(OC)cc(C(=O)NCC(=O)NC(C)CCc2ccccc2)c1 (stereo not given),-0.3,7.2,1.9,2.5,-0.8,-1.0,x
COc1ccccc1/C=C1\SC(=S)N(CCC(=O)NNC(=O)c2ccccc2O)C1=O,10.5,4.6,2.1,-6.5,35.4*,-3.5,65.6*
Cc1ccc(NC(=O)c2nc[nH]c2C(=O)N(C)Cc2ccccc2)cc1,5.8,0.9,1.7,x,1.6,-5.1,x
O=C(O)c1cccc(NS(=O)(=O)c2ccc(-c3ccc(S(=O)(=O)Nc4cccc(C(=O)O)c4)cc3)cc2)c1,-1.8,-4.2,-1.2,-2.5,-1.7,-0.4,x
O=C(CCCn1c(=O)oc2ccccc21)NNC(=O)COc1ccc(F)cc1,6.1,-1.2,8.3,x,4.9,x,x
CC1OC2(C)OC(=N)C1(C#N)C(C#N)(C#N)C2c1ccccc1 (stereo not given),11.6,17.7,13.3,14.5,5.9,15.8,x
COc1cc(OC)cc(C(=O)NC(=S)Nc2nnn(C)n2)c1,-4.5,-6.0,2.8,1.3,4.1,7.8,x
N#CCC(=O)Nc1ncn(Cc2ccccc2Cl)n1,0.6,2.1,1.9,2.8,34.6*,4.5,2.8
CC(C)Oc1ccc(CNCCC2(C(C)C)CCOC(C)(C)C2)cc1 (stereo not given),1.9,-7.4,0.7,3.5,56.8*,-2.1,4.8
CCOc1ccc(-n2c(C)cc(/C=N/Nc3nc(C)cc(=O)[nH]3)c2C)cc1,1.9,5.3,-2.1,2.5,42.7*,-1.6,84.9*
Cc1[nH]n(-c2nc(-c3ccccc3F)cc(=O)[nH]2)c(=O)c1CCO,-2.6,2.6,2.3,-4.3,40.5*,0.8,6.2
CCCCn1c(=O)[nH]c2nc3cc(N)ccc3nc2c1=O,3.9,26.5,13.7,8.9,37.0*,22.8,13.6
Cc1cc(C)c2c(N)c(C(=O)N/N=C/c3ccccc3)sc2n1,11.8,-0.3,0.9,2.6,13.6,21.7,x
CN(C)c1ccnc(SCc2ccccc2Cl)c1C#N,7.1,0.4,6.4,-6.7,34.7*,-2.2,23.2
CCOC(=O)CN1C(=O)S/C(=C\c2ccc(-c3ccc(C(=O)O)c(Cl)c3)o2)C1=O,4.3,-2.5,-5.0,-1.9,10.2,0.3,x
O=c1cc(-c2ccccc2)nc2c(-c3ccccc3)c(C(F)(F)F)[nH]n12,x,x,x,2.1,45.1*,12.8,54.5*
